# Measured values: the supplement of paper PMC10127200
# Counter-ions that a name gives are not always drawn.
# Columns and labels:
# Experiment in all cases: Euclidean distance of Cell Painting phenotypic profile (signed KS, 77 features) to DMSO centroid (dimensionless distance); 5 or 10 uM (library dependent); higher = stronger phenotypic change vs DMSO (phenoactivity)
# Details in all cases: 48 h
# [1] = system: 786-O
# Procedure, shortened: (§1)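 Phenoactivity is computed as Euclidean distance to the median vehicle profile. The profiles, drawn from 77 Harmony features scored as signed Kolmogorov-Smirnov statistics versus same-plate vehicle wells, were corrected for plate position, correlation-weighted and replicate-averaged at the top dose. Stained cells were imaged confocally at 20X (9 fields/well) after 48 h with library compounds at 10 or 5 uM, 0.1% DMSO final, in five cancer lines and a healthy fibroblast line.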
# [2] = system: A549
# Procedure, shortened: as §1
# [3] = system: DU145
# Procedure, shortened: as §1
# [4] = system: FB
# Procedure, shortened: as §1
# [5] = system: HEPG2
# Procedure, shortened: as §1
# [6] = system: OVCAR4
# Procedure, shortened: as §1
compound,measurement,setting,value
CCC(=O)NS(=O)(=O)c1ccc(-c2c(-c3ccccc3)noc2C)cc1 [Parecoxib],Euclidean distance,[1],0.575
same,Euclidean distance,[2],0.57
same,Euclidean distance,[3],0.471
same,Euclidean distance,[4],1.11
same,Euclidean distance,[5],0.593
same,Euclidean distance,[6],0.719
COc1cc(C(=O)NS(=O)(=O)c2ccccc2C)ccc1Cc1cn(C)c2ccc(NC(=O)OC3CCCC3)cc12 [Zafirlukast],Euclidean distance,[1],0.974
same,Euclidean distance,[2],1.5
same,Euclidean distance,[3],1.22
same,Euclidean distance,[4],1.21
same,Euclidean distance,[5],0.548
same,Euclidean distance,[6],1.34
CCCCC(=O)O[C@H]1CC[C@H]2[C@@H]3CCc4cc(O)ccc4[C@H]3CC[C@]12C [Estradiol valerate],Euclidean distance,[1],1.37
same,Euclidean distance,[2],0.77
same,Euclidean distance,[3],1.17
same,Euclidean distance,[4],0.885
same,Euclidean distance,[5],0.621
same,Euclidean distance,[6],1.21
COc1cc(CNC(=O)CCCCC=CC(C)C)ccc1O [Capsaicin(Vanilloid)],Euclidean distance,[1],1.06
same,Euclidean distance,[2],1.47
same,Euclidean distance,[3],1.35
same,Euclidean distance,[4],0.876
same,Euclidean distance,[5],0.778
same,Euclidean distance,[6],1.44
O=C(O)c1ccc(CN2CCC(CN[C@@H]3C[C@H]3c3ccccc3)CC2)cc1,Euclidean distance,[1],1.04
same,Euclidean distance,[2],1.01
same,Euclidean distance,[3],0.946
same,Euclidean distance,[4],1.08
same,Euclidean distance,[5],1.11
same,Euclidean distance,[6],1.06
O=C(Cn1ccnc1[N+](=O)[O-])NCc1ccccc1 [Benznidazole],Euclidean distance,[1],1.16
same,Euclidean distance,[2],1.1
same,Euclidean distance,[3],1.58
same,Euclidean distance,[4],1.03
same,Euclidean distance,[5],0.581
same,Euclidean distance,[6],1.14
CCn1cc(C(=O)O)c(=O)c2cc(F)c(N3CCNCC3)nc21 [Enoxacin],Euclidean distance,[1],1.03
same,Euclidean distance,[2],0.783
same,Euclidean distance,[3],1.59
same,Euclidean distance,[4],0.837
same,Euclidean distance,[5],2.02
same,Euclidean distance,[6],1.35
C=C1CC[C@H](O)C/C1=C/C=C1\CCC[C@]2(C)[C@@H]([C@H](C)/C=C/[C@H](C)C(C)C)CC[C@@H]12 [Vitamin D2],Euclidean distance,[1],2.59
same,Euclidean distance,[2],0.759
same,Euclidean distance,[3],5.76
same,Euclidean distance,[4],1.38
same,Euclidean distance,[5],2.02
same,Euclidean distance,[6],2.05
Nc1nccc(Oc2ccc(NC(=O)c3c[nH]cc(-c4ccc(F)cc4)c3=O)cc2F)c1Cl,Euclidean distance,[1],1.57
same,Euclidean distance,[2],1.17
same,Euclidean distance,[3],1.56
same,Euclidean distance,[4],1.94
same,Euclidean distance,[5],1.17
same,Euclidean distance,[6],1.62
O=C(Nc1cccc2cccnc12)c1ccc(N2C(=O)[C@@H]3[C@H](C2=O)[C@@H]2C=C[C@H]3C2)cc1 [IWR-1-endo],Euclidean distance,[1],1
same,Euclidean distance,[2],1.06
same,Euclidean distance,[3],1.39
same,Euclidean distance,[4],1.64
same,Euclidean distance,[5],1.53
same,Euclidean distance,[6],1.54
Cc1c(Nc2ncccc2C(=O)O)cccc1C(F)(F)F [Flunixin Meglumin],Euclidean distance,[1],1.03
same,Euclidean distance,[2],0.853
same,Euclidean distance,[3],0.874
same,Euclidean distance,[4],0.516
same,Euclidean distance,[5],1.42
same,Euclidean distance,[6],1.88
Cc1ccc(S(=O)(=O)/C=C/C#N)cc1,Euclidean distance,[1],1.7
same,Euclidean distance,[2],1.37
same,Euclidean distance,[3],1.36
same,Euclidean distance,[4],3.14
same,Euclidean distance,[5],2.05
same,Euclidean distance,[6],2.5
COc1cc(/C=C/C(=O)O)ccc1O [Ferulic Acid],Euclidean distance,[1],0.857
same,Euclidean distance,[2],0.966
same,Euclidean distance,[3],0.806
same,Euclidean distance,[4],0.925
same,Euclidean distance,[5],0.541
same,Euclidean distance,[6],1.73
c1ccc2[nH]c(-c3cscn3)nc2c1 [Thiabendazole],Euclidean distance,[1],1.16
same,Euclidean distance,[2],0.753
same,Euclidean distance,[3],1.31
same,Euclidean distance,[4],1.1
same,Euclidean distance,[5],1.93
same,Euclidean distance,[6],0.914
NCCCC[C@H](N[C@@H](CCc1ccccc1)C(=O)O)C(=O)N1CCC[C@H]1C(=O)O [Lisinopril dihydrate],Euclidean distance,[1],1.2
same,Euclidean distance,[2],0.621
same,Euclidean distance,[3],0.821
same,Euclidean distance,[4],0.86
same,Euclidean distance,[5],0.746
same,Euclidean distance,[6],1.51
CCC(C)n1ncn(-c2ccc(N3CCN(c4ccc(OCC5COC(Cn6cncn6)(c6ccc(Cl)cc6Cl)O5)cc4)CC3)cc2)c1=O (stereo not drawn) [Itraconazole],Euclidean distance,[1],4.09
same,Euclidean distance,[2],2.48
same,Euclidean distance,[3],1.52
same,Euclidean distance,[4],1.53
same,Euclidean distance,[5],1.02
same,Euclidean distance,[6],1
CC1Cc2ccccc2N1NC(=O)c1ccc(Cl)c(S(N)(=O)=O)c1 (stereo not drawn) [Indapamide],Euclidean distance,[1],0.856
same,Euclidean distance,[2],0.679
same,Euclidean distance,[3],1.26
same,Euclidean distance,[4],0.772
same,Euclidean distance,[5],1.91
same,Euclidean distance,[6],1.41
CC1=C(C(=O)O)N2C(=O)[C@@H](NC(=O)[C@H](N)c3ccc(O)cc3)[C@H]2SC1 [Cefadroxil hydrate],Euclidean distance,[1],1.09
same,Euclidean distance,[2],0.5
same,Euclidean distance,[3],0.78
same,Euclidean distance,[4],0.785
same,Euclidean distance,[5],0.893
same,Euclidean distance,[6],0.794
CC1(C)CCC(CN2CCN(c3ccc(C(=O)NS(=O)(=O)c4ccc(NCC5CCOCC5)c([N+](=O)[O-])c4)c(Oc4cnc5[nH]ccc5c4)c3)CC2)=C(c2ccc(Cl)cc2)C1,Euclidean distance,[1],2.06
same,Euclidean distance,[2],1.55
same,Euclidean distance,[3],1.25
same,Euclidean distance,[4],0.81
same,Euclidean distance,[5],1.11
same,Euclidean distance,[6],1.16
CCC(=O)c1c(O)cc(O)cc1O [Flopropione],Euclidean distance,[1],1.34
same,Euclidean distance,[2],0.879
same,Euclidean distance,[3],1.2
same,Euclidean distance,[4],1.39
same,Euclidean distance,[5],0.447
same,Euclidean distance,[6],1.04
CCCOc1ccc(C(=O)OCCN(CC)CC)cc1N [Proparacaine HCl],Euclidean distance,[1],1.06
same,Euclidean distance,[2],1.11
same,Euclidean distance,[3],1.7
same,Euclidean distance,[4],1.27
same,Euclidean distance,[5],0.765
same,Euclidean distance,[6],1.27
C[C@H](NC(=O)CCC(F)(F)F)C(=O)N[C@@H]1C(=O)N(CCO)c2ncccc2-c2ccccc21,Euclidean distance,[1],0.859
same,Euclidean distance,[2],0.929
same,Euclidean distance,[3],1.3
same,Euclidean distance,[4],0.741
same,Euclidean distance,[5],0.66
same,Euclidean distance,[6],1.09
Fc1ccc(C(c2ccc(F)cc2)N2CCN(C/C=C/c3ccccc3)CC2)cc1 [Flunarizine 2HCl],Euclidean distance,[1],0.978
same,Euclidean distance,[2],1.16
same,Euclidean distance,[3],1.34
same,Euclidean distance,[4],0.938
same,Euclidean distance,[5],2.13
same,Euclidean distance,[6],1.24
